Holding throughout (assay): yeast three-hybrid, YBZ-1, SC-Leu-His + 0.5 mM 3-AT, 4 days
Common to all, as to conditions: tags: N-Gal4 AD-HA kept; label: inside an RPR1-promoter hybrid RNA with tandem MS2 sites; ssRNA

One assay concerns the target PUM1 PUF domain R3-LRG (Homo sapiens, UniProt Q14671 828-1176, C935L;Q939G). The essentials:
(§1)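 Pumilio-1 PUF domain libraries, randomized (NNK) at the three base-contacting residues of each repeat, were co-expressed with matching RNA elements from a centromeric plasmid in strain YBZ-1 (LexA–MS2 coat fusion, HIS3 reporter). Transformants were plated on SC-Leu (input) and SC-Leu-His + 0.5 mM 3-AT (selection) for four days, and repeat regions were PCR-amplified and Illumina-sequenced. The interaction score is the log2 change in variant frequency from input to selection, with pseudocount 1 where absent.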

In a further assay the target is PUM1 PUF domain R5-HRS (Homo sapiens, UniProt Q14671 828-1176, C1007H;Q1011S). The procedure, abridged:
as §1

In a further assay the target is PUM1 PUF domain R5-GRR (Homo sapiens, UniProt Q14671 828-1176, C1007G;Q1011R). The procedure, abridged:
as §1

The next assay addresses PUM1 PUF domain R2-GWW (Homo sapiens, UniProt Q14671 828-1176, N899G;Y900W;Q903W). The essentials:
as §1

For another assay, the target named is PUM1 PUF domain R2-VYE (Homo sapiens, UniProt Q14671 828-1176, N899V;Q903E). The procedure, abridged:
as §1

Another assay has as its target PUM1 PUF domain R1-KSA (Homo sapiens, UniProt Q14671 828-1176, S863K;R864S;Q867A). The procedure, abridged:
as §1

The target of another assay is PUM1 PUF domain R1-GKR (Homo sapiens, UniProt Q14671 828-1176, S863G;R864K;Q867R). The essentials: as §1
The target in a further assay is PUM1 PUF domain R1-KDT (Homo sapiens, UniProt Q14671 828-1176, S863K;R864D;Q867T). The procedure, abridged: as §1
A further assay concerns the target PUM1 PUF domain R4-SPI (Homo sapiens, UniProt Q14671 828-1176, N971S;H972P;Q975I). The procedure, abridged: as §1
The target in a further assay is PUM1 PUF domain R4-GNG (Homo sapiens, UniProt Q14671 828-1176, N971G;H972N;Q975G). The procedure, abridged: as §1
Chain of PUM1 PUF domain R4-GNG (Q14671 828-1176 N971G/H972N/Q975G): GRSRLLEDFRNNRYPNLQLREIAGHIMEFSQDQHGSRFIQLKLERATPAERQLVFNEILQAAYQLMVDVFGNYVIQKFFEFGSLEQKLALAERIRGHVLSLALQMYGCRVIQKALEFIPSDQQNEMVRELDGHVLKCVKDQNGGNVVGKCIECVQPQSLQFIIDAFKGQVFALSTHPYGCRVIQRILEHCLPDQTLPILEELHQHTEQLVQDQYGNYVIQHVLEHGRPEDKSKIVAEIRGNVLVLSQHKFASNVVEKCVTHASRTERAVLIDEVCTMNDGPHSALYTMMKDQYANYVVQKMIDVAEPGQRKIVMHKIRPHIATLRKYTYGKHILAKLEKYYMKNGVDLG
Another assay has as its target PUM1 PUF domain R4-GRR (Homo sapiens, UniProt Q14671 828-1176, N971G;H972R;Q975R). The procedure, abridged:
as §1

A further assay deals with PUM1 PUF domain R4-WAK (Homo sapiens, UniProt Q14671 828-1176, N971W;H972A;Q975K). The essentials: as §1
The target of a further assay is PUM1 PUF domain R4-QWP (Homo sapiens, UniProt Q14671 828-1176, N971Q;H972W;Q975P). The essentials: as §1
The target in the next assay is PUM1 PUF domain R2-PVM (Homo sapiens, UniProt Q14671 828-1176, N899P;Y900V;Q903M). The procedure, abridged: as §1
The next assay deals with PUM1 PUF domain R5-SVT (Homo sapiens, UniProt Q14671 828-1176, C1007S;R1008V;Q1011T). The essentials: as §1
The target of the next assay is PUM1 PUF domain R7-RSS (Homo sapiens, UniProt Q14671 828-1176, S1079R;N1080S;E1083S). The essentials:
as §1

Another assay has as its target PUM1 PUF domain R3-DHR (Homo sapiens, UniProt Q14671 828-1176, C935D;R936H;Q939R). The essentials:
as §1

A further assay has as its target PUM1 PUF domain R3-SRH (Homo sapiens, UniProt Q14671 828-1176, C935S;Q939H). The essentials:
as §1

The target of a further assay is PUM1 PUF domain R3-VRD (Homo sapiens, UniProt Q14671 828-1176, C935V;Q939D). The procedure, abridged: as §1
The target in another assay is PUM1 PUF domain R8-KYW (Homo sapiens, UniProt Q14671 828-1176, N1122K;Q1126W). The essentials:
as §1

Chain of PUM1 PUF domain R5-HRS (Q14671 828-1176 C1007H/Q1011S): as the sequence (Q14671 828-1176 N971G/H972N/Q975G) above, with G144N, N145H, G148Q, C180H, Q184S counted along it

As to “GGCUAGAACUAGUGGAUCCCCCGGCGCCCGGCGGCUCGAGCCCGGGUAAGUGUAAGUAGUCUGCAUGCCGCCGGGCGCCAUGCCUGCAGGUCGACUCUAGAAAACAUG”, the binding signal with PUM1 PUF domain R3-LRG was 3.85 log2 enrichment (interaction score).

For the sequence “GGCUAGAACUAGUGGAUCCCCCGGCGCCCGGCGGCUCGAGCCCGGGUAAGUGUUAAUAGUCUGCAUGCCGCCGGGCGCCAUGCCUGCAGGUCGACUCUAGAAAACAUG”, the binding signal with PUM1 PUF domain R5-HRS was 4.01 log2 enrichment (interaction score); with PUM1 PUF domain R5-GRR, 0.43 log2 enrichment (interaction score).

Turning to “GGCUAGAACUAGUGGAUCCCCCGGCGCCCGGCGGCUCGAGCCCGGGUAAGUGUAAAAAGUCUGCAUGCCGCCGGGCGCCAUGCCUGCAGGUCGACUCUAGAAAACAUG”, the binding signal in the assay with PUM1 PUF domain R2-GWW was 4.69 log2 enrichment (interaction score); with PUM1 PUF domain R2-VYE, 2.23 log2 enrichment (interaction score).

For “GGCUAGAACUAGUGGAUCCCCCGGCGCCCGGCGGCUCGAGCCCGGGUAAGUGUAAAUCGUCUGCAUGCCGCCGGGCGCCAUGCCUGCAGGUCGACUCUAGAAAACAUG”, the binding signal is 3.27 log2 enrichment (interaction score) in the assay with PUM1 PUF domain R1-KSA, 3.4 log2 enrichment (interaction score) with PUM1 PUF domain R1-GKR and 0.73 log2 enrichment (interaction score) in the assay with PUM1 PUF domain R1-KDT.

“GGCUAGAACUAGUGGAUCCCCCGGCGCCCGGCGGCUCGAGCCCGGGUAAGUGUACAUAGUCUGCAUGCCGCCGGGCGCCAUGCCUGCAGGUCGACUCUAGAAAACAUG”: the binding signal with PUM1 PUF domain R4-SPI was 0.54 log2 enrichment (interaction score); with PUM1 PUF domain R4-GNG, 2.39 log2 enrichment (interaction score); in the assay with PUM1 PUF domain R4-GRR, 2.98 log2 enrichment (interaction score).

As for “GGCUAGAACUAGUGGAUCCCCCGGCGCCCGGCGGCUCGAGCCCGGGUAAGUGUAUAUAGUCUGCAUGCCGCCGGGCGCCAUGCCUGCAGGUCGACUCUAGAAAACAUG”, the binding signal in the assay with PUM1 PUF domain R4-SPI was 2.21 log2 enrichment (interaction score); in the assay with PUM1 PUF domain R4-GNG it was 3.28 log2 enrichment (interaction score); in the assay with PUM1 PUF domain R4-WAK, 2.71 log2 enrichment (interaction score); with PUM1 PUF domain R4-QWP it was 5.65 log2 enrichment (interaction score).

Take “GGCUAGAACUAGUGGAUCCCCCGGCGCCCGGCGGCUCGAGCCCGGGUAAGUGUAAAGAGUCUGCAUGCCGCCGGGCGCCAUGCCUGCAGGUCGACUCUAGAAAACAUG”: the binding signal was 0.92 log2 enrichment (interaction score) in the assay with PUM1 PUF domain R2-GWW and 2.58 log2 enrichment (interaction score) in the assay with PUM1 PUF domain R2-PVM.

For the sequence “GGCUAGAACUAGUGGAUCCCCCGGCGCCCGGCGGCUCGAGCCCGGGUAAGUGUGAAUAGUCUGCAUGCCGCCGGGCGCCAUGCCUGCAGGUCGACUCUAGAAAACAUG”, the results for the binding signal with PUM1 PUF domain R5-SVT and with PUM1 PUF domain R5-HRS were 3.92 log2 enrichment (interaction score) and 0.46 log2 enrichment (interaction score), respectively.

Turning to “GGCUAGAACUAGUGGAUCCCCCGGCGCCCGGCGGCUCGAGCCCGGGUAAGUGUCAAUAGUCUGCAUGCCGCCGGGCGCCAUGCCUGCAGGUCGACUCUAGAAAACAUG”, the binding signal with PUM1 PUF domain R5-HRS was 2.88 log2 enrichment (interaction score); in the assay with PUM1 PUF domain R5-GRR, 5.4 log2 enrichment (interaction score).

In the case of “GGCUAGAACUAGUGGAUCCCCCGGCGCCCGGCGGCUCGAGCCCGGGUAAGUGUAAAUUGUCUGCAUGCCGCCGGGCGCCAUGCCUGCAGGUCGACUCUAGAAAACAUG”, the binding signal was 3.4 log2 enrichment (interaction score) with PUM1 PUF domain R1-GKR and 5.43 log2 enrichment (interaction score) in the assay with PUM1 PUF domain R1-KDT.

Consider “GGCUAGAACUAGUGGAUCCCCCGGCGCCCGGCGGCUCGAGCCCGGGUAAGUUUAAAUAGUCUGCAUGCCGCCGGGCGCCAUGCCUGCAGGUCGACUCUAGAAAACAUG”, for which the binding signal in the assay with PUM1 PUF domain R7-RSS is 2.76 log2 enrichment (interaction score).

For the sequence “GGCUAGAACUAGUGGAUCCCCCGGCGCCCGGCGGCUCGAGCCCGGGUAAGUGUAAAUAGUCUGCAUGCCGCCGGGCGCCAUGCCUGCAGGUCGACUCUAGAAAACAUG”, the binding signal with PUM1 PUF domain R4-GNG is 1.49 log2 enrichment (interaction score); with PUM1 PUF domain R3-DHR, 3.23 log2 enrichment (interaction score); in the assay with PUM1 PUF domain R3-SRH, 4.37 log2 enrichment (interaction score); with PUM1 PUF domain R5-GRR it was 0.47 log2 enrichment (interaction score); with PUM1 PUF domain R3-VRD, 4.68 log2 enrichment (interaction score); in the assay with PUM1 PUF domain R8-KYW it was 5.55 log2 enrichment (interaction score).

On to “GGCUAGAACUAGUGGAUCCCCCGGCGCCCGGCGGCUCGAGCCCGGGUAAGUGUAAUUAGUCUGCAUGCCGCCGGGCGCCAUGCCUGCAGGUCGACUCUAGAAAACAUG”, for which the binding signal with PUM1 PUF domain R3-LRG was 0.54 log2 enrichment (interaction score).

Regarding “GGCUAGAACUAGUGGAUCCCCCGGCGCCCGGCGGCUCGAGCCCGGGUAAGUCUAAAUAGUCUGCAUGCCGCCGGGCGCCAUGCCUGCAGGUCGACUCUAGAAAACAUG”, the binding signal with PUM1 PUF domain R7-RSS was 1.34 log2 enrichment (interaction score).
